M4 antag = human M4 muscarinic receptor antagonists, primary screen, CHO cells, Fluo-8 calcium fluorescence; Muscarinic acetylcholine receptor M4 (Homo sapiens), P08173; CHO-hM4 cells, ACh EC80; inhibition, % at 3 µM; hit rate 0.73% among 360,000; AID 624125, 2012;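 active = inhibition above its plate's cutoff, the mean inhibition of sample wells plus 3 SD, cut at about 27% in these data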
M1 PAM = human M1 muscarinic receptor positive allosteric modulators, primary screen, CHO-K1 cells, Fluo-8 calcium fluorescence, 1536-well; Muscarinic acetylcholine receptor M1 (Homo sapiens), P11229; hit rate 0.088% among 360,000; activation, % at 3 µM; CHO-K1 hM1, ACh EC20; 0% = ACh EC20, 100% = maximal ACh; in the data active = activation above about 19%, passing the limit was not always enough
Target sequence (P11229 whole entry, looked up): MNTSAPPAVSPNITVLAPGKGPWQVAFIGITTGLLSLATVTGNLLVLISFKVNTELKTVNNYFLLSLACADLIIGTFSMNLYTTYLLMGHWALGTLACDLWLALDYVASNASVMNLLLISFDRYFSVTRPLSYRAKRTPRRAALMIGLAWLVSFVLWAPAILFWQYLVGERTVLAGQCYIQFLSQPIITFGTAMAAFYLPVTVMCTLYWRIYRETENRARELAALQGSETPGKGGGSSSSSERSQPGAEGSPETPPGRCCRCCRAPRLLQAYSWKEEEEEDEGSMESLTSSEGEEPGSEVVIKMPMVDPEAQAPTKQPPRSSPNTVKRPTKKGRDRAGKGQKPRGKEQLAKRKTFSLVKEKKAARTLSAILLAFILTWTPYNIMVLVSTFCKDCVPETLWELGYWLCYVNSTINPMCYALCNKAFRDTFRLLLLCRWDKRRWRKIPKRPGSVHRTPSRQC
CHRM1 antagonist = human M1 muscarinic receptor antagonists, primary screen, CHO-K1 cells, Fluo-8 calcium fluorescence, 1536-well. AID 588852, 2011. Muscarinic acetylcholine receptor M1 (Homo sapiens), P11229. inhibition, % at 3 µM. hit rate 1.3% among 360,000. CHO-K1 hM1, ACh EC80 antagonist;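 active = percent inhibition above its own plate's cutoff, namely the mean of that plate's compound wells plus 3 SD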;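 note: peak over basal fluorescence ratio during 140 s after agonist addition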
CHRM4 PAM = human M4 muscarinic receptor positive allosteric modulators, primary screen, CHO-K1 cells, Fluo-8 calcium fluorescence. hit rate 0.4% among 360,000. Muscarinic acetylcholine receptor M4 (Homo sapiens), P08173. CHO-K1 hM4/Gqi5, ACh EC20; 0% = ACh EC20, 100% = maximal ACh. activation, % at 3 µM;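 active = activation above its plate's cutoff, the mean activation of sample wells plus 3 SD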
M4 ag = human M4 muscarinic receptor agonists, primary screen, CHO-K1 cells, Fluo-8 calcium fluorescence. CHO-K1 hM4/Gqi5; vehicle 0%, full acetylcholine response 100%. activation, % at 3 µM. hit rate 0.14% among 360,000;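 active = activation above the run mean over all test wells plus 3 SD, cut at about 32% in these data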;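 note: peak over basal fluorescence ratio per well then scaled between controls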
CHRM1 agonist = human M1 muscarinic receptor agonists, primary screen, Fluo-8 calcium fluorescence, CHO-K1 cells, HTS | AID 588814, 2011 | hit rate 0.33% among 360,000 | CHO-K1 hM1, agonist mode; 0% DMSO, 100% acetylcholine EC100 | Muscarinic acetylcholine receptor M1 (Homo sapiens), P11229 | activation, % at 3 µM;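 active = activation above the run's mean compound activation plus 3 SD, cut at about 16% in these data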;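 note: peak over basal fluorescence ratio within a 140 s kinetic read after compound addition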
Large screens that a line does not name were inactive. Sampled rows, rich in hits. Any-hit rate of the full collection: about 2.2%.

Cc1nnc(NC(=O)CCC(=O)N2CCN(S(=O)(=O)c3cc([N+](=O)[O-])ccc3C)CC2)s1	none
CCOc1ccc(/C=C/C(=O)N2CCOCC2)cc1OC	none
Cc1cc(NC(=O)CSc2nnc(-c3ccncc3)n2-c2ccccc2)no1	none
CN1CCN(CC(O)(c2ccc(Cl)cc2)c2ccc(Cl)cc2)CC1	CHRM1 antagonist 72
Cc1ccc(Nc2ccc3nonc3c2[N+](=O)[O-])cc1	none
FC(F)(F)Sc1ccc(NC(=S)NCc2ccccc2)cc1	CHRM1 antagonist 40
C[C@H](NC(=O)c1nc[nH]c1C(=O)N1CCN(C(=O)OC(C)(C)C)CC1)C(=O)OC(C)(C)C	none
Cc1nc(N)sc1-c1csc(Nc2ccc(S(N)(=O)=O)cc2)n1	none
CC(C)(C)c1cc(CCC(=O)NNC(=S)NC(=O)c2ccccc2)cc(C(C)(C)C)c1O	CHRM1 antagonist 49, M4 ag 37, CHRM1 agonist 81
Cc1cccc(NC(=O)COC(=O)CCc2c[nH]c3ccccc23)c1C	CHRM4 PAM 22.0
CC(C)C(=O)Nc1ccc(C(=O)Nc2ccc(S(=O)(=O)N3CCOCC3)cc2)cc1	none
O=[N+]([O-])/C=C\c1ccc(N2CCCC2)c(F)c1	M4 antag 34, CHRM1 antagonist 51, M4 ag 41, CHRM1 agonist 24
Cc1ccc(C)c(NC(=S)N(C)CCc2ccccn2)c1	CHRM4 PAM 17.9
C[C@H](CO)N1C[C@H](C)[C@@H](CN(C)C(=O)Nc2ccc3c(c2)OCO3)Oc2c(NC(=O)Nc3ccc4c(c3)OCO4)cccc2C1=O	M4 antag 27, CHRM1 antagonist 36
CC(C)Cn1c(N)c(C(=O)COC(=O)Cc2cccs2)c(=O)n(C)c1=O	CHRM1 antagonist 30
CCOc1ccccc1N/C=C/C(=O)C(C)(C)C	none
O=C(CN1CCOCC1)NN=C(c1ccccc1)c1ccccc1	none
C[C@@]12C(=O)Nc3ccc(F)cc3C(=O)N1[C@H]1c3cc(Cl)ccc3OC[C@@H]1[C@@H]2c1ccccc1	none
O=C(Nc1ccc(N2CCCC2)cc1)c1cc(Cl)ccc1Cl	CHRM1 antagonist 36
Cc1cc(-c2n[nH]c(=S)n2-c2ccc(F)cc2)nn1C	none
CC(C)c1ccc(N(C(=O)c2snc(C(N)=O)c2N)C(C(=O)NCC2CCCO2)c2ccc(N(C)C)cc2)cc1 (configuration not stated)	none
Cc1ccc(-n2c(C)nnc2SCC(=O)N2CCc3ccccc3C2)cc1	none
COc1ccccc1CCn1cnc(Cc2ccccc2)c1C(C)C	M4 antag 33 (no result: M1 PAM, CHRM1 antagonist, CHRM1 agonist)
CCOC(=O)N1CCN(C(=O)CSc2ccc3nnc(-c4ccncc4)n3n2)CC1	none
COC(=O)C1=C(C)NC(C)=C(C(=O)OC)C1C(=O)OCC(=O)c1ccc(F)cc1	none
Cc1ccc(/C=C/C(=O)OCC(=O)Nc2ccc3[nH]c(=O)[nH]c3c2)o1	none
Cc1ccc(CN2CCNC(=O)C2CC(=O)NC2CCCCCC2)cc1 (configuration not stated)	none
CCCOC(=O)c1ccc(Oc2coc3c(CN(CC)CC)c(O)ccc3c2=O)cc1	M4 antag 93, CHRM1 antagonist 89
Nc1nonc1-n1nnc(C(=O)N/N=C/c2ccccc2Cl)c1-c1ccccc1	none
CC(CC(=O)N1CCN(c2cccc(Cl)c2)CC1)S(=O)(=O)c1ccc2c(c1)NC(=O)CO2 (configuration not stated)	CHRM1 antagonist 66
COc1ccc(Cl)cc1C(=O)NNC(=S)NC(=O)c1ccc(F)c(F)c1	CHRM1 agonist 37
CCc1cc(=O)oc2cc(C)cc(OC(C)C(=O)NC3CCN(Cc4ccccc4)CC3)c12 (configuration not stated)	CHRM1 agonist 23
CC(C)NC(=O)c1ccc(CN2CCC(Cc3ccccc3)CC2)cc1	M4 antag 67, CHRM1 antagonist 84
O=C(c1ccncc1)N1CCN(c2cccc(C(F)(F)F)c2)CC1	none
COc1cc(OC)cc(C(=O)N2CCN(S(C)(=O)=O)CC2)c1	CHRM4 PAM 28
Cc1ccccc1OCC(=O)OC1CCN(C)CC1	CHRM1 antagonist 32
CC(=O)N(C1=C(Cl)C(=O)c2ccccc2C1=O)C1CCCCC1	M4 antag 44
Cc1ccc2c(c1)C(=O)N1[C@H]3c4cc(Cl)ccc4OC[C@@H]3[C@H](c3ccccc3)[C@]1(C)C(=O)N2	none
Cc1ccc(-c2nnc(SCC(=O)NNC(=O)COc3ccccc3C)n2C)cc1	none
O=C(NCCc1c[nH]c2ccccc12)OCCCCOC(=O)NCCc1c[nH]c2ccccc12	M4 antag 31.9
COc1ccc(/C=N\NC(=O)CNC(=O)C(c2ccccc2)c2ccccc2)cc1[N+](=O)[O-]	none
Cc1c(C)c2cc(Cl)c(O)c(CN3CCCC(C)C3)c2oc1=O (configuration not stated)	M4 antag 28
CCOC(=O)N1CCC(NC(=O)C2CCN(C(=O)c3cc4oc(C)cc4n3Cc3c(F)cccc3Cl)CC2)CC1	CHRM1 agonist 32
CCc1c(C)nc(SCC(=O)c2cccs2)c(C#N)c1C	M4 antag 38.8, CHRM4 PAM 79.6
COCCn1c(=O)[nH]c2cc(C(=O)NC(C)C)ccc2c1=O	CHRM4 PAM 20
Cc1c(O)ccc(/C=N/Nc2nc(-c3cccnc3)nc3ccccc23)c1O	CHRM1 antagonist 32
C=C(C)CSc1nc2sc3c(c2c(=O)n1-c1ccccc1)CCN(C)C3	CHRM1 antagonist 36
CCCCNc1c(-c2cccc(-c3ccc(OC)cc3)c2)nc2ccc(C)cn12	M4 antag 52, CHRM1 antagonist 59
CN(C)C=Nc1ccc(Cl)c(Cl)c1	none
CCS(=O)(=O)N1CCN(CC2CC3C=CC2C3)CC1 (configuration not stated)	none
CCOC(=O)c1sc2nc(NC(=O)C(C)(C)C)sc2c1C	CHRM1 antagonist 32
CCCCCCCCNS(=O)(=O)CCNCc1ccco1	none
COc1cccc(NC(=O)N2CCC(NC(=O)C3CCCCC3)CC2)c1	M1 PAM 28
CCOc1ncnc2c1[nH]c1ccccc12	none
CC1CCN(CCCCOc2ccc(Br)cc2)CC1	CHRM1 antagonist 31
Fc1ccc(CNC2CCN(Cc3ccccc3)CC2)cc1	none

Screening data as filed in PubChem BioAssay.
